Only a selection was taken, and hits are over-represented in it overall.
USP2a inh: USP2a (human) protease inhibition | USP2 core, Ub-CHOP2 coupled fluorogenic reporter, 485/531 | Potency, µM (top dose mostly 38.3 µM), actives largely listed as inhibitors | hit rate 0.01% among 330,000
Target sequence (O75604 whole entry, looked up): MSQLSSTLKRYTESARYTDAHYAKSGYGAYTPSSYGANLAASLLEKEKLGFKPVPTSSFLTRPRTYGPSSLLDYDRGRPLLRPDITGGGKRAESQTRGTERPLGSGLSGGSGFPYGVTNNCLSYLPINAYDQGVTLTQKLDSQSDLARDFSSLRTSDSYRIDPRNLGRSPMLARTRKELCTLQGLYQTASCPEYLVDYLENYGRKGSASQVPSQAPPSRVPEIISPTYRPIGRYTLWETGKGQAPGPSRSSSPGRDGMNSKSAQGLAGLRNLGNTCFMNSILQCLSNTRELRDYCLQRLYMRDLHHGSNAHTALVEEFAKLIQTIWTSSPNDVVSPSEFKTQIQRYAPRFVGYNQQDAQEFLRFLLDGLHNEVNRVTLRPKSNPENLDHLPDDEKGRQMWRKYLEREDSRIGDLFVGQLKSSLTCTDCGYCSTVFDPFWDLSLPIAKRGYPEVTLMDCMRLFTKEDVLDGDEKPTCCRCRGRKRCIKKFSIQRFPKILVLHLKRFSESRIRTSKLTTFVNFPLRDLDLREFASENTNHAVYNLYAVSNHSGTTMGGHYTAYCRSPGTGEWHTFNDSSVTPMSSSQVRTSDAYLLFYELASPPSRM
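Deubiquitinase activity read as fluorescence (485/531 nm) after Ub-CHOP2 cleavage activates the enterokinase reporter on its substrate; USP2 core 10nM, Ub-CHOP2 and substrate 25nM each, 30min compound preincubation then 60min RT; data normalized to NEM, curves fitted.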
Eya2 phos inh: Eya2 (human) phosphatase inhibition. O00167. recombinant Eya2, OMFP fluorescence dephosphorylation (OMFP is methylfluorescein phosphate). Potency, µM (highest dose often 76.9 µM), most hits filed as inhibitors. hit rate 0.006% among 330,000. AID 488837
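Eya2 (0.2 uM) preincubated 10 min at ambient with compound, then OMFP substrate added at 50 uM; 10 min reaction in 50 mM HEPES pH 7.5, 50 mM NaCl, 5 uM MgCl2, 0.05% BSA, 1 mM DTT. Fluorescence read at Ex 485/Em 525 nm.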
GALK inh: inhibitors of human galactokinase; P51570; Purified GALK, Kinase-Glo residual ATP luminescence; Potency, µM (series often up to 57.5 µM), hits mostly inhibitors; hit rate 0.007% among 270,000; AID 1868
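5 nM enzyme, 35 uM ATP, 100 uM galactose, 20 mM HEPES pH8.0, 5 mM MgCl2; 1 h RT; residual ATP by Kinase-Glo Plus luminescence, qHTS format.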
ClpP mod: qHTS Assay for Activators of ClpP; ATP-dependent Clp protease proteolytic subunit (Bacillus subtilis (strain 168)), P80244; purified B. subtilis ClpP, FRET peptide cleavage, 20 min; Potency, µM (top dose mostly 57.5 µM); hit rate 1.9% among 340,000; AID 651965, 2013; active = well fitted falling curve with a large enough effect; inconclusive = small, poorly fitted or top-dose-only effect; inactive = no such curve, though single readings can be large or run the other way; note: the source files actives as falling curves though it sought activators and does not explain the sign; nearly all actives have a fitted effect of over 65% in size
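Purified B. subtilis ClpP, 10 microg/mL final in Tris/HCl pH8 with KCl, BSA, glycerol and Tween-20, cleaved an Abz/nitrotyrosine-quenched decapeptide. Fluorescence (ex 320, em 430) was read at 0 and 20 min at room temperature. Delta was normalized to 5.8 microM ADEP and DMSO/no-enzyme controls.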
Hits are given with their value; i = inactive; ? = inconclusive; nt = no result given; ! = not active in a repeat; [ ] = dose if it differs, or a comment. Unless noted, calls come from the whole dose curve; as a rule, active = well fitted inhibition curve with a large enough effect; inconclusive = small, poorly fitted or top-dose-only effect, or effect the other way; inactive = flat fitted curve, though single readings scatter.

SMILES	USP2a inh	Eya2 phos inh	GALK inh	ClpP mod
CCCS(=O)(=O)c1nc(S(=O)(=O)c2ccc(C)cc2)c(N2CCc3ccccc3C2)s1	i	i	i	i
Cc1cc(-c2nnc(CCC(=O)NCc3cc(F)cc(C(F)(F)F)c3)o2)no1	i	i	i	28µM
Cc1ccn2c(Nc3ccc4c(c3)OCO4)c(-c3ccc(N(C)C)cc3)nc2c1	nt	nt	nt	i
CCOC(=O)C1CCN(C(=O)CN2C(=O)C(C(C)C)Oc3ccccc32)CC1 (stereo not given)	i	i	i	3.5µM
COc1cc2c(C#N)c(N3CCN(c4ccccc4OC)CC3)nc(N)c2c(N)n1	i	i	i	32µM
O=C(O)c1c(Cl)c(Cl)c(Cl)c(Cl)c1C(=O)N1CCCCCC1	i	i	i	31.6µM
O=S(=O)(c1ccc2c(c1)CCC2)N1CCNCC1	i	i	nt	28µM
O=C1C2C(c3ccccc3)=NN(c3ccccc3)C2C(=O)N1c1ccccc1 (stereo not given)	i	i	i	28µM
CC1Cn2c(C(=O)NCc3ccccc3Cl)cc3cccc(c32)S1 (stereo not given)	nt	nt	nt	28µM
COC(=O)c1cc(-c2ccccc2)c2c(=O)n(C)c(=O)n(C)c2n1	i	i	i	nt
CCCc1nc(NC2CCCCC2)c(C#N)c2c1COC(C)(C)C2	i	i	i	35.5µM
Cc1cc(=O)[nH]c(-c2ccccc2)n1	i	i	i	i
C=CCn1c(Cc2cccc3ccccc23)n[nH]c1=S	i	i	i	i
CCOc1ccc2nc(NCCNC(=O)C(C)C)c(C)cc2c1	i	i	i	16µM
COc1ccc(CCC(=O)N(C)CC(=O)Nc2ccc(N3CCOCC3)cc2)cc1	i	i	i	nt
CC(=O)Nc1ccn(-c2ccccc2)n1	i	i	i	i
O=C(O)Cc1sc(-c2ccccc2)nc1-c1ccccc1	i	i	i	32µM
COc1ccc(-c2csc(N3CCN(C(=O)c4ccco4)CC3)n2)cc1	11µM	i	i	i
Cc1ncsc1C(=O)N1N=C2/C(=C/c3ccccc3)CCCC2C1c1ccccc1 (stereo not given)	i	i	i	35µM
Cc1cccn2cc(-c3ccc(F)cc3)nc12	i	i	i	18µM
O=C(CN1C(=O)NC2(CCCCC2)C1=O)Nc1cc(C(F)(F)F)ccc1N1CCOCC1	i	i	nt	i
CCN(c1ccccc1)S(=O)(=O)c1cccc(C(=O)N2CCN(S(=O)(=O)c3ccccc3)CC2)c1	i	i	i	28µM
Cc1c(C(=O)NCCc2ccccc2)oc2ccccc12	i	i	i	nt
N#Cc1cc(-c2ccccc2)cn(Cc2c(Cl)cccc2Cl)c1=O	i	i	i	28.2µM
CCOC(=O)c1c(N)n(-c2ccc(C)c(C)c2)c2nc3ccccc3nc12	nt	nt	nt	i
SMILES	USP2a inh	Eya2 phos inh	GALK inh	ClpP mod
CC(C)CN1C(=O)c2ccc(NC(=O)c3ccco3)cc2C1=O	i	i	i	nt
Cc1[nH]nc(SCC(=O)Nc2cccc(O)c2)c1[N+](=O)[O-]	i	i	i	nt
Cc1cc(NC(=O)C2CCCCC2)ccc1NC(=O)c1ccccc1Cl	i	i	i	16µM
Cc1ccccc1-c1nnc(-c2ccccc2)o1	i	i	i	?
CC(C)c1nc(NCc2ccccc2)c(C#N)c2c1CCCC2	i	i	i	8.9µM
Cc1ccc(-c2cc(C#N)c(=O)n(Cc3c(Cl)cccc3Cl)c2)cc1	i	i	i	7.08µM
CCC(=O)Nc1cccc2c1C(=O)N(C)C2=O	i	i	i	25µM
O=C(O)c1ccc(-c2nc(-c3ccccc3)c(-c3cccs3)[nH]2)cc1	i	i	i	nt
COc1cc(OC)c(-c2oc3ccccc3c(=O)c2O)c(OC)c1	nt	nt	nt	28µM
CCOC(=O)c1ccc(NC(=S)N(CCCN2CCCC2)Cc2ccco2)cc1	i	i	i	i
O=C(Nc1ccccc1)c1sccc1Oc1ccc([N+](=O)[O-])cc1F	i	i	i	nt
Cn1nc(-c2ccc(Cl)cc2)nc2c(=O)n(C)c(=O)nc1-2	i	?	1.1µM	i
COc1cc2cc(C(c3nnnn3C3CCCC3)N3CCCCC3)c(=O)[nH]c2cc1OC (stereo not given)	i	i	i	22.4µM
Cc1ccccc1Cn1c2ccccc2c2cnn(CC(=O)NCc3cccc(Cl)c3)c(=O)c21	nt	nt	nt	22µM
CC1(C)Oc2cc(N)c([N+](=O)[O-])cc2O1	i	i	i	32µM
O=P(CCNCc1ccco1)(c1ccccc1)c1ccccc1	i	i	i	4µM
CCN(c1ccccc1)S(=O)(=O)c1ccc2[nH]cc(C(=O)N3CCOCC3)c(=O)c2c1	i	i	i	32µM
CC1=C(C(N)=O)C(c2cccs2)n2nc(-c3cccc(C)c3)nc2N1 (stereo not given)	i	i	i	i
COc1ccccc1/C=C/C(=O)NCC(=O)N/N=C/c1ccccc1[N+](=O)[O-]	i	i	i	nt
Cc1ccc(S(=O)(=O)c2c(N)n(NC(=O)c3ccccc3C)c3nc4ccccc4nc23)cc1	i	i	i	31.6µM
Nc1c(-c2cccs2)cnc2c(-c3ccc(F)cc3)cnn12	i	i	i	nt
CC(=O)N1CC(C)Sc2ccc(S(=O)(=O)NCc3ccc(F)cc3)cc21 (stereo not given)	i	i	i	i
CCCCn1c(NC(=O)c2ccco2)c(S(=O)(=O)c2ccc(C)cc2)c2nc3ccccc3nc21	i	i	nt	nt
N#Cc1c(N)n(CCCN2CCOCC2)c2nc3ccccc3nc12	i	i	i	4.5µM
CC1CCCCN1C(=O)c1ccc2c(c1)N(Cc1ccc(Cl)cc1)C(=O)c1ccccc1S2=O (stereo not given)	nt	nt	nt	i
SMILES	USP2a inh	Eya2 phos inh	GALK inh	ClpP mod
Oc1ccc(-c2n[nH]c(=S)n2Cc2ccco2)cc1	i	i	i	i
O=c1c2ccccc2c(C=Nc2cccc(O)c2)c(O)n1-c1ccc2c(c1)OCO2	i	i	i	i
NC(=O)C(NC(=O)OCc1ccccc1)c1ccccc1 (stereo not given)	i	i	nt	i
CCCCn1c(/C=C/c2ccco2)nc2ccccc21	i	i	i	i
O=C(Cc1ccccc1)Nc1nnc(-c2ccco2)o1	i	i	i	nt
Cc1nn(C)cc1C(N)=O	i	i	i	i
CC1(C)CC(NC(=S)NC2CC2)CC(C)(C)N1	i	i	i	35.5µM
Cc1[nH]c(=O)c(C#N)c2c1COC(C)(C)C2	i	i	i	nt
Nc1cc2sc(-c3ccc(C(=O)O)cc3)nc2cc1Cl	i	i	i	4.5µM
O=C(CSc1nc(O)c(C2CCCCC2)c(=O)[nH]1)N1CCOCC1	i	i	i	nt
CCCCCCCCC(=O)N/N=C(\C)c1ccc(O)cc1O	i	i	nt	31.6µM
Cc1ccc2[nH]c(-c3cccc(N)c3)cc2c1	i	i	i	16µM
COc1ccc(-c2cc(-c3ccccc3)nc(-c3ccc4c(c3)NC(=O)CO4)c2)cc1	i	i	i	25µM
Cc1noc2ncnc(Oc3ccccc3)c12	i	i	i	25µM

Source: PubChem
